# Source: publication PMC7862700, “An all-to-all approach to the identification of sequence-specific readers for epigenetic DNA modifications on cytosine”
# Experiments:
# Test in all cases: DAPPL (digital affinity profiling via proximity ligation, sequencing); 10 mM Tris-HCl pH 7.5, 50 mM NaCl, 1 mM DTT, 4% glycerol, room temperature, 30 min; GST-TFs on glutathione beads, 16-mer random dsDNA library, 0.1% formaldehyde crosslink after washing; high values mean tight binding
# FEV = molecular target: T1, FEV (Homo sapiens, UniProt Q99581 1-238); conditions: protein: recombinant; tags: N-terminal GST; dsDNA, one strand shown
# T1 sequence: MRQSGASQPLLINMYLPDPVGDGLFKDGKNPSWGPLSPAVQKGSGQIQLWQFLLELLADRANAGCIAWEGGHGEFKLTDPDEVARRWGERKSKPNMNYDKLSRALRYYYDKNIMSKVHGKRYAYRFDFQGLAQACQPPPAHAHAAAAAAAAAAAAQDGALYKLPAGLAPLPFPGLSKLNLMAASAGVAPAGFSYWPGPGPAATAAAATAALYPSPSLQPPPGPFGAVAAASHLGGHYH
# Outline: (§1)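 In yeast, human transcription factors were expressed with a GST fusion, then pulled down on glutathione beads and given DNA barcodes. Pooled with a tag-only sample, they were exposed to 200 nmole of a 16-mer random double-stranded DNA library (Tris/NaCl/DTT/glycerol buffer, room temperature, 30 min), washed, crosslinked with 0.1% formaldehyde, proximity-ligated using BsaI/T4 ligase for 1 h at 37 °C, PCR-amplified and read on an Illumina NextSeq500. Each hexamer's frequency of reads for a factor, divided by the matching frequency for the tag-only sample, gives the binding signal.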
# ETV5 = ETV5 (Homo sapiens, UniProt P41161 1-510); conditions: protein: recombinant; tags: N-terminal GST; dsDNA, one strand shown
# Outline: as §1
# HSF1 = HSF1 (Homo sapiens, UniProt Q00613 1-529); conditions: protein: recombinant; tags: N-terminal GST; chain copies: 3; dsDNA, one strand shown
# Outline: as §1
# SPIC = molecular target: T2, SPIC (Homo sapiens, UniProt Q8N5J4 1-248); conditions: protein: recombinant; tags: N-terminal GST; dsDNA, one strand shown
# T2 sequence: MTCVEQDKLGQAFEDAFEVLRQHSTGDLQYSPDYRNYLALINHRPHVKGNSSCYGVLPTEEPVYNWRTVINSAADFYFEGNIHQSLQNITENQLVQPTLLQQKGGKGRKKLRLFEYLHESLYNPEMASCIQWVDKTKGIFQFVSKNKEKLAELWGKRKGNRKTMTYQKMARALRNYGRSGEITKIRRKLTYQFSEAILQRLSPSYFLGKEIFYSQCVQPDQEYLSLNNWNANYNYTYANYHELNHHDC
# Outline: as §1
# ELF4 = ELF4 (Homo sapiens, UniProt Q99607 1-663); conditions: protein: recombinant; tags: N-terminal GST; dsDNA, one strand shown
# Outline: as §1
# ELK4 = molecular target: T3, ELK4 (Homo sapiens, UniProt P28324-2 1-405); conditions: protein: recombinant; tags: N-terminal GST; dsDNA, one strand shown
# T3 sequence: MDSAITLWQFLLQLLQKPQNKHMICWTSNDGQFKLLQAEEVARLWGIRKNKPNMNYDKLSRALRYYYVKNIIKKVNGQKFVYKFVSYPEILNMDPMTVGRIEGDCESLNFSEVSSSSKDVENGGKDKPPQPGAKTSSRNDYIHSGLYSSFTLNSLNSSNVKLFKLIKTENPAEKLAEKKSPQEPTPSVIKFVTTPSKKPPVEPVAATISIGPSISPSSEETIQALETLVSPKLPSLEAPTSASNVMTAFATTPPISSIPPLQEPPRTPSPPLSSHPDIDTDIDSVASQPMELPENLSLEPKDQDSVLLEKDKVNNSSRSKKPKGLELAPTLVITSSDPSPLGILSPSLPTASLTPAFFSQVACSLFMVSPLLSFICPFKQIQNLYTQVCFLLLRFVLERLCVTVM
# Outline: as §1
# ETV2 = molecular target: T4, ETV2 (Homo sapiens, UniProt O00321 1-342); conditions: protein: recombinant; tags: N-terminal GST; dsDNA, one strand shown
# T4 sequence: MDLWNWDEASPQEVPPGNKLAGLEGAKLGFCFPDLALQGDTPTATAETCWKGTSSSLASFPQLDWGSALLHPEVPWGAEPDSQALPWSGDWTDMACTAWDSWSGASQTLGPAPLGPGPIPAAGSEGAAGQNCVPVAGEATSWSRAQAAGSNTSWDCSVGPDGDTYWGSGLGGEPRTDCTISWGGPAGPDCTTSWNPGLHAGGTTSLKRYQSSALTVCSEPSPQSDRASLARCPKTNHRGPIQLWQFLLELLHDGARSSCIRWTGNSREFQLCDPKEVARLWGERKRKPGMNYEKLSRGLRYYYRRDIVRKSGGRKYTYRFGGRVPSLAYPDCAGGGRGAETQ
# Outline: as §1
# ELF3 = molecular target: T5, ELF3 (Homo sapiens, UniProt P78545 1-371); conditions: protein: recombinant; tags: N-terminal GST; dsDNA, one strand shown
# T5 sequence: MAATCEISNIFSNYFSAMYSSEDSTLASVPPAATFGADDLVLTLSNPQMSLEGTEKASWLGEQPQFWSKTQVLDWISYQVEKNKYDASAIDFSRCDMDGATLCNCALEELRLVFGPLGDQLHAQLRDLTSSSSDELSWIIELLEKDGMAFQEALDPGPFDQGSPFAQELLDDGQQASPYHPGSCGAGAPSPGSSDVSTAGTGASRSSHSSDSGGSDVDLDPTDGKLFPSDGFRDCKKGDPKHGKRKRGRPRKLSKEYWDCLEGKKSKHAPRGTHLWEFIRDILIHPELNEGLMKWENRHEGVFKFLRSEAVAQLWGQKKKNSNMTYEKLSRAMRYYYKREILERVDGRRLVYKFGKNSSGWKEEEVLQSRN
# Outline: as §1
# ETV1 = ETV1 (Homo sapiens, UniProt P50549 1-477); conditions: protein: recombinant; tags: N-terminal GST; dsDNA, one strand shown
# Outline: as §1
# ERF = molecular target: T6, ERF (Homo sapiens, UniProt P50548 1-548); conditions: protein: recombinant; tags: N-terminal GST; dsDNA, one strand shown
# T6 sequence: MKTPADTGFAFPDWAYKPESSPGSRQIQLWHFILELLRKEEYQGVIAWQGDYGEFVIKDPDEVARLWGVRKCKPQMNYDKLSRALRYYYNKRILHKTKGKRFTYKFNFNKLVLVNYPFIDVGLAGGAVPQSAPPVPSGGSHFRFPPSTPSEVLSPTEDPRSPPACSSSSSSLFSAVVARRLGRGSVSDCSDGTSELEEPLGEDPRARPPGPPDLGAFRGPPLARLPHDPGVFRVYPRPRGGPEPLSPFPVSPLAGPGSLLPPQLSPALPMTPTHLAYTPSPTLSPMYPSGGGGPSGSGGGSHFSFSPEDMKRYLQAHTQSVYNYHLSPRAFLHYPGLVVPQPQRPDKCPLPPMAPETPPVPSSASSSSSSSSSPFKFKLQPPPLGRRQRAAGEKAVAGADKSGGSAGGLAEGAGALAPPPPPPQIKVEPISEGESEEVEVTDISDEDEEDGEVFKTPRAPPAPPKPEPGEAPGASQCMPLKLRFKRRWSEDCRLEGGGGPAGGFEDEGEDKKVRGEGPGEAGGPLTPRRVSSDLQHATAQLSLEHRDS
# Outline: as §1
# ETV3L = molecular target: T7, ETV3L (Homo sapiens, UniProt Q6ZN32 1-361); conditions: protein: recombinant; tags: N-terminal GST; dsDNA, one strand shown
# T7 sequence: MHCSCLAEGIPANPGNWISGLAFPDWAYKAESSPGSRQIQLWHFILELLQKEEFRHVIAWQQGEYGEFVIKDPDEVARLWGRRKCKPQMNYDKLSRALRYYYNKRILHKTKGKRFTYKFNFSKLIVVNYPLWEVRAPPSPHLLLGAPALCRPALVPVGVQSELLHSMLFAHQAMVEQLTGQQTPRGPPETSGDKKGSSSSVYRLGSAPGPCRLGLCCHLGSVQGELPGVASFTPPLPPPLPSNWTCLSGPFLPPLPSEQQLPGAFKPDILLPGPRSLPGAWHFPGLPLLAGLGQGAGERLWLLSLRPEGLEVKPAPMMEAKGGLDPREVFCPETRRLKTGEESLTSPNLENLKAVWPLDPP
# Outline: as §1
# ETS2 = molecular target: T8, ETS2 (Homo sapiens, UniProt P15036 1-469); conditions: protein: recombinant; tags: N-terminal GST; dsDNA, one strand shown
# T8 sequence: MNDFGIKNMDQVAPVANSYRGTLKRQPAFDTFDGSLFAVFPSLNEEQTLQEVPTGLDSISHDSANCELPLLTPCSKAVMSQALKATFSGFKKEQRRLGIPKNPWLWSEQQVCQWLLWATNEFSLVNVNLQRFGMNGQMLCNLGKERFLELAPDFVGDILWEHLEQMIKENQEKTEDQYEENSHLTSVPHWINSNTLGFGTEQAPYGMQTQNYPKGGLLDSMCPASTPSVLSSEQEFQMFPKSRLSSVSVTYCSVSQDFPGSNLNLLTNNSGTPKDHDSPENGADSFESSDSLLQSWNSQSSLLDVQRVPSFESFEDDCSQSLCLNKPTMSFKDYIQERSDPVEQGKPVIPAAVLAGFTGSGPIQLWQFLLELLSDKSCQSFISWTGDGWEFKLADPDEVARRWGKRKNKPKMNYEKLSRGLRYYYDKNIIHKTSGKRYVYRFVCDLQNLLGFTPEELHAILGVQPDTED
# Outline: as §1
# SPDEF = molecular target: T9, SPDEF (Homo sapiens, UniProt O95238 1-335); conditions: protein: recombinant; tags: N-terminal GST; dsDNA, one strand shown
# T9 sequence: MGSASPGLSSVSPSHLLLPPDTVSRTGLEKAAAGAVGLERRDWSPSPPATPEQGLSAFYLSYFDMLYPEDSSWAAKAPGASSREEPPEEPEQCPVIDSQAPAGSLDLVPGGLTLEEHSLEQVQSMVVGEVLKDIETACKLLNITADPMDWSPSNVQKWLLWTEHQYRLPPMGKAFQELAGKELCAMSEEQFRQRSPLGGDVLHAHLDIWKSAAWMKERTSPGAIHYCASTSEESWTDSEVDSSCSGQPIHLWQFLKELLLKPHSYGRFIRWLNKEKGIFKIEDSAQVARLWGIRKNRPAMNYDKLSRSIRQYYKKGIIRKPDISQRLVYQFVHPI
# Outline: as §1
# ETV7 = molecular target: T10, ETV7 (Homo sapiens, UniProt Q9Y603 1-341); conditions: protein: recombinant; tags: N-terminal GST; dsDNA, one strand shown
# T10 sequence: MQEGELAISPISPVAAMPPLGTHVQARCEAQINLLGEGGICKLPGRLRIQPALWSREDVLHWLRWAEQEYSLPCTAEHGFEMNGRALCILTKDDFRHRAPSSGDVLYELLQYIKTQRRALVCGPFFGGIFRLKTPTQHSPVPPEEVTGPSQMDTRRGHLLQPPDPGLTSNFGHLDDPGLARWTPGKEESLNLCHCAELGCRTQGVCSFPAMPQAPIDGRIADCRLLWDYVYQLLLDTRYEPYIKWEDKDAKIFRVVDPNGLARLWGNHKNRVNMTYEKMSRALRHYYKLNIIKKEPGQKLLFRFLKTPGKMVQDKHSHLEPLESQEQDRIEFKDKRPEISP
# Outline: as §1
# ELF5 = molecular target: T11, ELF5 (Homo sapiens, UniProt Q9UKW6-2 1-255); conditions: protein: recombinant; tags: N-terminal GST; dsDNA, one strand shown
# T11 sequence: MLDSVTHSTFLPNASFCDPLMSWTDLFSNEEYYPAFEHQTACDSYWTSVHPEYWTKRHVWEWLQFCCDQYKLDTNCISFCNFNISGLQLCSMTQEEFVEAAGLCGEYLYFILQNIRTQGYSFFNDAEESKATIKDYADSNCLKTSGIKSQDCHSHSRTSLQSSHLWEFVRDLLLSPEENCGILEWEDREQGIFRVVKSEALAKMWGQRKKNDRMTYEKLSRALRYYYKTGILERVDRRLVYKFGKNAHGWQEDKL
# Outline: as §1
# ETV3 = molecular target: T12, ETV3 (Homo sapiens, UniProt P41162-2 1-143); conditions: protein: recombinant; tags: N-terminal GST; dsDNA, one strand shown
# T12 sequence: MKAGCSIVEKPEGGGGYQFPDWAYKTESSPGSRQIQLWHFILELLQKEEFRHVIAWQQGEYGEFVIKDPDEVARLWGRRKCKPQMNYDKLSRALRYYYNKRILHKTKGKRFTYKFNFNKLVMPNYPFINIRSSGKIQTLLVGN
# Outline: as §1
# ETV6 = ETV6 (Homo sapiens, UniProt P41212 1-452); conditions: protein: recombinant; tags: N-terminal GST; dsDNA, one strand shown
# Outline: as §1
# Chain of ETV6 (P41212 whole entry): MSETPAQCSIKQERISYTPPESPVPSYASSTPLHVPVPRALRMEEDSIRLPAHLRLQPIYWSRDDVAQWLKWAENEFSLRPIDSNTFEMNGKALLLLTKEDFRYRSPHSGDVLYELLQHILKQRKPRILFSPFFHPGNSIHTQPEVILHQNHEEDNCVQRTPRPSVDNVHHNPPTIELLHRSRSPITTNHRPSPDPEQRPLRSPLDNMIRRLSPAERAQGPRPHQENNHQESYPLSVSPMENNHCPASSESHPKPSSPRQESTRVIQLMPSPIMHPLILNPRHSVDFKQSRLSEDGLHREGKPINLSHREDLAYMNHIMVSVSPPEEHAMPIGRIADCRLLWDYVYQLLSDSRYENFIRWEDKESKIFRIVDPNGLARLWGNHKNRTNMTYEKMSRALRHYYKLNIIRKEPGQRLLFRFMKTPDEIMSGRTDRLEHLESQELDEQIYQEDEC
# Chain of ETV5 (P41161 whole entry): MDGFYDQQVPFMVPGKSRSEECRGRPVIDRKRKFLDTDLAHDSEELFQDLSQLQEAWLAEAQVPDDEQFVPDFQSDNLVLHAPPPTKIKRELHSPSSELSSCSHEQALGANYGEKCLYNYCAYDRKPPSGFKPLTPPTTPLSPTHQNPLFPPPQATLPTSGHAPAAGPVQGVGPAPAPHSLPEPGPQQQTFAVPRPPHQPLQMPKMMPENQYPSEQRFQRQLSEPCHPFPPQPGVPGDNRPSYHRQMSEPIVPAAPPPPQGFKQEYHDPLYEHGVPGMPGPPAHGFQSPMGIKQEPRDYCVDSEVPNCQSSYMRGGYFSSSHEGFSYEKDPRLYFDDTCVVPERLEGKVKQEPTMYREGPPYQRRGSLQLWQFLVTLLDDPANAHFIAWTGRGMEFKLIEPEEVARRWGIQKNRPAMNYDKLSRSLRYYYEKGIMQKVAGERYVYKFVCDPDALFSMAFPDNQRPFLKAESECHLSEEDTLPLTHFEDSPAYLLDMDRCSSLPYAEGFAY
# Chain of ETV1 (P50549 whole entry): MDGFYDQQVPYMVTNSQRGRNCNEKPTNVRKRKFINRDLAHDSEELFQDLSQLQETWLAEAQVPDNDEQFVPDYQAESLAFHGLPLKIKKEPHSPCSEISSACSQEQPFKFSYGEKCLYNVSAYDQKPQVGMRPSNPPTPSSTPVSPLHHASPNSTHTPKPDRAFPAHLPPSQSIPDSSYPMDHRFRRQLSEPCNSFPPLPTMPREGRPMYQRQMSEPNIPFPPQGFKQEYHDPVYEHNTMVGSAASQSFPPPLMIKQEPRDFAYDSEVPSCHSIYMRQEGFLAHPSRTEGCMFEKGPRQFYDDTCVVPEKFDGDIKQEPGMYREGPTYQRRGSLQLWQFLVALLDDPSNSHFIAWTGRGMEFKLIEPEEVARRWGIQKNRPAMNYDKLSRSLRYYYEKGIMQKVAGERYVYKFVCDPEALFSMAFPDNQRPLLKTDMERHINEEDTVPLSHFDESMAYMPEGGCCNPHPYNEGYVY
# Chain of ELF4 (Q99607 whole entry): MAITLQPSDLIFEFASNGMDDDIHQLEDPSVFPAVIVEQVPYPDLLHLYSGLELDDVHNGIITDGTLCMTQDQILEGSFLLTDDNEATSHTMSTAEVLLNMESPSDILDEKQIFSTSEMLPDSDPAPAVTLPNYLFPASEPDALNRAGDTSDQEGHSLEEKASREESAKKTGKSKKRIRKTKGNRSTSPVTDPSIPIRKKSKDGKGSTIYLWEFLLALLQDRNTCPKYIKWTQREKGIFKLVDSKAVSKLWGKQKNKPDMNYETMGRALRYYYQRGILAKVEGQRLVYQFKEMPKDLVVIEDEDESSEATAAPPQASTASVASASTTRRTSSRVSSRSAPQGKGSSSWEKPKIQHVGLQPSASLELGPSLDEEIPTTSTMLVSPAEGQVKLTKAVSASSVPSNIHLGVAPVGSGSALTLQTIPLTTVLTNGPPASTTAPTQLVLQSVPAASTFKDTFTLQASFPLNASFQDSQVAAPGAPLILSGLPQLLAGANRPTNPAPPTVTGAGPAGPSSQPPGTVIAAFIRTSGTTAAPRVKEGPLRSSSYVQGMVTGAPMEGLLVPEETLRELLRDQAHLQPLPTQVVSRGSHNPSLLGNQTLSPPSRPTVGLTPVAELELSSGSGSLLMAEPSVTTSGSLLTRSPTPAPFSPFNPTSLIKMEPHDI
# Chain of HSF1 (Q00613 whole entry): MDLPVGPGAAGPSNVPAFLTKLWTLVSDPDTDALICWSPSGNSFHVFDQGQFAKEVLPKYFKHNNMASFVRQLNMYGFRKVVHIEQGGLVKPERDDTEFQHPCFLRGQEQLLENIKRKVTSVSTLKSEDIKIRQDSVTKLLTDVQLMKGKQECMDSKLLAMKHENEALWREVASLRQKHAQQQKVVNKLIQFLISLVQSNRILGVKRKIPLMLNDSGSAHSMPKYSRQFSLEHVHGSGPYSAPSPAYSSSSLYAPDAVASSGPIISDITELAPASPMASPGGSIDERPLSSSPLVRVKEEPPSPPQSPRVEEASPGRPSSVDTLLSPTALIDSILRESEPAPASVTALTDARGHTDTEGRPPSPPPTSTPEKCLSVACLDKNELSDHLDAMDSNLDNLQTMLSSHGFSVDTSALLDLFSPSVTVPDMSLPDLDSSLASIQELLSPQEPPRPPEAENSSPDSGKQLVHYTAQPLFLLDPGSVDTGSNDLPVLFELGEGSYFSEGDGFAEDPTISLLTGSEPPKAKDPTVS
Sequence,binding signal (FEV),binding signal (ETV5),binding signal (HSF1),binding signal (SPIC),binding signal (ELF4),binding signal (ELK4),binding signal (ETV2),binding signal (ELF3),binding signal (ETV1),binding signal (ERF),binding signal (ETV3L),binding signal (ETS2),binding signal (SPDEF),binding signal (ETV7),binding signal (ELF5),binding signal (ETV3),binding signal (ETV6)
TGCCCG,"1.27 fold enrichment (6-mer frequency, TF over GST control)","1.21 fold enrichment (6-mer frequency, TF over GST control)","1.01 fold enrichment (6-mer frequency, TF over GST control)","1.34 fold enrichment (6-mer frequency, TF over GST control)","1.21 fold enrichment (6-mer frequency, TF over GST control)","1.16 fold enrichment (6-mer frequency, TF over GST control)","1.26 fold enrichment (6-mer frequency, TF over GST control)","1.32 fold enrichment (6-mer frequency, TF over GST control)","1.21 fold enrichment (6-mer frequency, TF over GST control)","1.13 fold enrichment (6-mer frequency, TF over GST control)","1.16 fold enrichment (6-mer frequency, TF over GST control)","1.26 fold enrichment (6-mer frequency, TF over GST control)","1.28 fold enrichment (6-mer frequency, TF over GST control)","1.34 fold enrichment (6-mer frequency, TF over GST control)","1.19 fold enrichment (6-mer frequency, TF over GST control)","1.24 fold enrichment (6-mer frequency, TF over GST control)","1.19 fold enrichment (6-mer frequency, TF over GST control)"
AGTTCC,"1.96 fold enrichment (6-mer frequency, TF over GST control)","2.29 fold enrichment (6-mer frequency, TF over GST control)","1.34 fold enrichment (6-mer frequency, TF over GST control)","2.42 fold enrichment (6-mer frequency, TF over GST control)","1.97 fold enrichment (6-mer frequency, TF over GST control)","1.98 fold enrichment (6-mer frequency, TF over GST control)","1.88 fold enrichment (6-mer frequency, TF over GST control)","2.05 fold enrichment (6-mer frequency, TF over GST control)","2.21 fold enrichment (6-mer frequency, TF over GST control)","1.73 fold enrichment (6-mer frequency, TF over GST control)","2.15 fold enrichment (6-mer frequency, TF over GST control)","2.17 fold enrichment (6-mer frequency, TF over GST control)","2.56 fold enrichment (6-mer frequency, TF over GST control)","1.94 fold enrichment (6-mer frequency, TF over GST control)","2.79 fold enrichment (6-mer frequency, TF over GST control)","2.38 fold enrichment (6-mer frequency, TF over GST control)","2.17 fold enrichment (6-mer frequency, TF over GST control)"
